NADH enzymes: inhibitors of PK/LDH coupling enzymes, profiling panel, artefact control, biochemical, MLSMR library; coupled PK/LDH NADH assays, four targets; IC50, µM (highest dose often 10 µM); actives 0.02% (n = 65,000);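 active = single-dose screening hits from any of four coupled enzyme assays that gave an IC50 when retested across doses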;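 also: the DPM-DC format reads NADH fluorescence rather than 340 nm absorbance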
MK inhibit: S. pneumoniae MK inhibitors, primary screen, biochemical, PK/LDH-coupled NADH absorbance. inhibition, % at 10 µM. actives 0.48% (n = 65,000). purified MK, PK/LDH-coupled NADH absorbance 340 nm. mevalonate kinase [Streptococcus pneumoniae D39];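 active = ranked among the strongest by inhibition in the single 10 µM screen, a fixed top-ranked set picked for dose follow-up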
Autofluor 339: intrinsic fluorescence of library compounds, ex339/em460 – biochemical, MLSMR library, data from DPM-DC assay, artefact control, profiling panel; compound autofluorescence, ex339/em460 nm, NADH buffer; hits give high values; 1 = no-compound wells, NADH background; fluorescence fold increase at 10 µM; actives 5.5% (n = 65,000); AID 709, 2007;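 active = at 10 µM, mean starting fluorescence two-fold or more over control wells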;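 also: signal is the first read of a kinetic run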
Spn PMK inh: S. pneumoniae PMK inhibitors, primary screen, biochemical, mevalonate pathway, pilot trial included. purified PMK, PK/LDH-coupled NADH absorbance 340 nm. AID 539, 2006. actives 0.49% (n = 65,000). inhibition, % at 10 µM;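 active = top-ranked compounds by inhibition in the single 10 µM screen, taking a fixed number of the strongest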
Spn DPM-DC inh: S. pneumoniae DPM-DC inhibitors, primary screen, biochemical, PK/LDH-coupled NADH fluorescence | diphosphomevalonate decarboxylase (Streptococcus pneumoniae D39) | purified DPM-DC | calls only at 10 µM | actives 0.49% (n = 65,000);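 active = the 320 compounds with the highest percent inhibition in the single-dose primary screen, excluding strongly autofluorescent ones, cut at about 32% in these data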;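 also: kinetic rate of NADH fluorescence loss reporting ADP formed by the decarboxylase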
Abs 340nm: compound light absorbance at 340 nm, profiling panel, artefact control, biochemical, MLSMR library, data from PS, PMK, MK assays; 65,000 tested, under 10 active; compound absorbance at 340 nm, fold over control; AID 708, 2007; fold change at 10 µM;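 active = at 10 µM dose, initial 340 nm absorbance at least 2 fold that of control wells; inactive = change under 2 fold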;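 also: initial absorbance extrapolated from kinetic A340 decline of NADH oxidation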
Large screens that a line does not name were inactive; [ ] = another dose, or the depositor's remark. Compounds with a hit are over-represented: about 6.5% of the library has one in this group of screens.

COc1ccc(-c2oc(/N=C/N3CCOCC3)c(C#N)c2-c2ccc(OC)cc2)cc1	none
Cc1nnc(SCCn2c(N(C)Cc3ccccc3)nc3c2c(=O)n(C)c(=O)n3C)s1	none
CC(=O)N1CCCc2cc(S(=O)(=O)NCCC3=CCCCC3)ccc21	none
O=C(O)C1=C(C(=O)Nc2ccc(F)c(Cl)c2)CCCC1	Spn PMK inh 25
CCn1c2ccccc2c2cc(N)ccc21	Autofluor 339 2.9 (not shown: Spn DPM-DC inh)
COc1ccc(CN(C)CCc2ccccn2)c(OC)c1OC	MK inhibit 68
C=CCOC(=O)C1=C(C)NC(SCC(=O)Nc2ccc(C)c(Cl)c2)=C(C#N)C1c1ccco1 (stereo not given)	Autofluor 339 2.3 (not shown: Spn DPM-DC inh)
COc1cc(C(=O)Nc2ccc3c(c2)OCO3)ccc1-n1cnnn1	Spn DPM-DC inh active
O=C(OCC#CCSc1nnc(-c2ccccc2)o1)c1cccs1	none
CC(OC(=O)c1cc(=O)[nH]c2ccccc12)c1ccccc1 (stereo not given)	none
Clc1ccc2c(c1)[C@H]1OCC[C@H]1[C@@H](c1ccco1)N2	Autofluor 339 2.3, Spn DPM-DC inh active[fluoresces]
Cc1cc2nc3c(c(=O)n2[nH]1)CCCC3	none
CCOC(=O)CCc1c(C)c2ccc(OCC(=O)N(CC)CC)c(C)c2oc1=O	Autofluor 339 3.8 (not shown: Spn DPM-DC inh)
Cc1ccc(-c2cc(-c3nnc(SCC(=O)N(C)CCC#N)n3N)c3ccccc3n2)cc1	Autofluor 339 4.2 (not shown: Spn DPM-DC inh)
CCOC(=O)C1CCCCN1C(=O)CCc1c(C)nc2cc(-c3ccccc3)nn2c1C (stereo not given)	none
COc1ccc2cc(CN(CCCN3CCOCC3)Cc3nnnn3C3CCCCC3)c(=O)[nH]c2c1	none
COC(=O)c1c(NC(=O)c2ccc(Br)s2)sc2c1CCC2	none
CCc1c(C)sc(NC(=O)c2cc(-c3cc(OC)ccc3OC)on2)c1C#N	Autofluor 339 5.1 (not shown: Spn DPM-DC inh)
CCOC(=O)C(C(=O)OCC)C(=O)c1cc(OC)c(OC)c(OC)c1	none
CCOc1ccccc1OCCCCN1CCCC1	MK inhibit 50
COc1ccccc1N1CCN(C(=O)c2ccc(Br)s2)CC1	none
Cc1ccc2cc(CN(CCN3CCOCC3)C(=O)NCc3ccccc3)c(=O)[nH]c2c1C	Autofluor 339 2.1
COC(=O)c1ccc(OC(=O)c2ccco2)cc1	none
CCOC(=O)CSc1nc(C)c2cc(OC)ccc2n1	Autofluor 339 3.7 (not shown: Spn DPM-DC inh)
CCOc1ccc(-n2c(Cc3ccccc3)nnc2SCc2c(C)noc2C)cc1	none
CCN1C2=C(C(=O)CCC2)C(c2ccc(O)c(Br)c2)C2=C1CCCC2=O	Autofluor 339 2.1 (not shown: Spn DPM-DC inh)
CCOC(=O)c1[nH]c2ccc(OC)cc2c1NC(=O)CCN1CCC(C)CC1	Autofluor 339 2.5 (not shown: Spn DPM-DC inh)
Cc1cccc(C(=O)Nc2cc(=O)n(C)c(=O)n2C)c1	Spn DPM-DC inh active
Cc1cc2nsnc2c(S(=O)(=O)NCC(=O)O)c1C	none
Cc1cc2nc(-c3ccc(NC(=O)C(C)C)cc3)oc2cc1C	Autofluor 339 2.2 (not shown: Spn DPM-DC inh)
O=c1oc2ccccc2n1CCn1c2ccccc2c2nc3ccccc3nc21	Spn PMK inh 9.0
O=c1cc(-c2ccncc2)oc2ccccc12	none
Cc1cccc(N(C)S(=O)(=O)c2ccc3[nH]c(=O)c(=O)[nH]c3c2)c1	none
Cc1ccc(O)c(CC(C)C)n1	Autofluor 339 2
Cc1ccc(OCCN2C(=O)OC(C)(C)C2(C)O)cc1 (stereo not given)	none
CC1CN(C(=O)c2cccs2)CCN1C(=O)c1cccs1 (stereo not given)	none
COC(=O)c1sc2ccccc2c1N	Autofluor 339 2.1 (not shown: Spn DPM-DC inh)
COc1ccc(CNC(=O)c2ccc(NS(=O)(=O)c3c(C)noc3C)cc2)cc1	none
CN1CCN(C(c2ccc(F)cc2)c2nnnn2Cc2cccs2)CC1 (stereo not given)	none
CCN1CCN(Cc2nc3c(c(=O)n(C)c(=O)n3C)n2C(C)C(C)=O)CC1 (stereo not given)	none
COC(=O)c1sc(N2C(=O)C(O)=C(C(=O)c3ccc(C)o3)C2c2ccc(F)cc2)nc1C (stereo not given)	none
CCOC(=O)C1CCN(c2cc(C)nc3cc(-c4cccc(F)c4)nn23)CC1	Autofluor 339 2.6 (not shown: Spn DPM-DC inh)

Screening results: PubChem, SRMLSC
